Common to all, as to assay: DAPPL (digital affinity profiling via proximity ligation, sequencing); 10 mM Tris-HCl pH 7.5, 50 mM NaCl, 1 mM DTT, 4% glycerol, room temperature, 30 min; GST-TFs on glutathione beads, 16-mer random dsDNA library, 0.1% formaldehyde crosslink after washing; high values mean tight binding
Assay [1] has as its target T1, FLI1 (Homo sapiens, UniProt Q01543 1-452).
T1 sequence: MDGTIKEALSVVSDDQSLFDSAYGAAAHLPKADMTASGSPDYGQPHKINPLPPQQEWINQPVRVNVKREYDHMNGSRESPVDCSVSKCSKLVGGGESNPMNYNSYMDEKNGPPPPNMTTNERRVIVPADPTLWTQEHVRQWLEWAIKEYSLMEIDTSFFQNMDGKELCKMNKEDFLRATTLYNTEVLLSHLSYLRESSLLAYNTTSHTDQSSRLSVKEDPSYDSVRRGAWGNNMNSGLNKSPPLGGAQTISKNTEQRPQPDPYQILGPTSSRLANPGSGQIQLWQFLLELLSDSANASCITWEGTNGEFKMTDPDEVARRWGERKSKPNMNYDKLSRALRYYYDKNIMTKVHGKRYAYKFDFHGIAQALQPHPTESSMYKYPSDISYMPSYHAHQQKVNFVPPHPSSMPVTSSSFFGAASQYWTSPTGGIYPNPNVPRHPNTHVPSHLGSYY
The note with it: protein: recombinant; tags: N-terminal GST; dsDNA, one strand shown. Summed up: (§1)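 Binding signal is defined as a hexamer's read frequency for one factor over its frequency for the tag-only sample. To obtain reads, GST-fused human transcription factors were expressed in yeast, captured on glutathione beads, barcoded with DNA and pooled with that sample. Pools met 200 nmole of a 16-mer random double-stranded DNA library in Tris/NaCl/DTT/glycerol buffer for 30 min at room temperature before washing, 0.1% formaldehyde crosslinking, proximity ligation (BsaI/T4 ligase, 1 h, 37 °C), PCR and Illumina NextSeq500 sequencing.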

Assay [2] has as its target T2, ELK1 (Homo sapiens, UniProt P19419 1-428).
T2 sequence: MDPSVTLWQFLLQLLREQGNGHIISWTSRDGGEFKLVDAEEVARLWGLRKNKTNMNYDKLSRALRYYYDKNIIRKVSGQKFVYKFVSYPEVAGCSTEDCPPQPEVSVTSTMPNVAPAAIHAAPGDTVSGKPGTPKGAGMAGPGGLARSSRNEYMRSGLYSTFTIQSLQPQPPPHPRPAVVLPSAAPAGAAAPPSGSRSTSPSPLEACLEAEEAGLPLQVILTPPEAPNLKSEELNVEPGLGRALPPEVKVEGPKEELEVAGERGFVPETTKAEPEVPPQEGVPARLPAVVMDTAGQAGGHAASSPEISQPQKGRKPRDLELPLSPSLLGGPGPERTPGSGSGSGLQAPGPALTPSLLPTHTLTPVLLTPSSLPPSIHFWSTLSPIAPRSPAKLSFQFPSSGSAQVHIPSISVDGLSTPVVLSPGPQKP
The note with it: protein: recombinant; tags: N-terminal GST; dsDNA, one strand shown. The essentials:
as §1

For assay [3], the target named is T3, GABPA (Homo sapiens, UniProt Q06546 1-454).
T3 sequence: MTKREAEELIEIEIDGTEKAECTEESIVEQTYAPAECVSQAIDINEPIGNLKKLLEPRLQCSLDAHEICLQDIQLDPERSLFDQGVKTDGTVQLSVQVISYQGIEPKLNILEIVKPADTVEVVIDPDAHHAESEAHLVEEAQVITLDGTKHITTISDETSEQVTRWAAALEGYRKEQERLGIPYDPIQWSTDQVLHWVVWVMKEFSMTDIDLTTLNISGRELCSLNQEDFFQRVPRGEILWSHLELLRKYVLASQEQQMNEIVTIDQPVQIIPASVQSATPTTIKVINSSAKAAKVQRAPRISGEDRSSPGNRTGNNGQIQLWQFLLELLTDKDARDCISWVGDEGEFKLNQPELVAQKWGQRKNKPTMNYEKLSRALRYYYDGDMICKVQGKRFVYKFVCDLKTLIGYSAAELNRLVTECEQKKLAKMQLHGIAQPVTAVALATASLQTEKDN
The conditions noted are these: protein: recombinant; tags: N-terminal GST; dsDNA, one strand shown. Summed up:
as §1

In assay [4] the target is T4, ERG (Homo sapiens, UniProt P11308 1-479).
T4 sequence: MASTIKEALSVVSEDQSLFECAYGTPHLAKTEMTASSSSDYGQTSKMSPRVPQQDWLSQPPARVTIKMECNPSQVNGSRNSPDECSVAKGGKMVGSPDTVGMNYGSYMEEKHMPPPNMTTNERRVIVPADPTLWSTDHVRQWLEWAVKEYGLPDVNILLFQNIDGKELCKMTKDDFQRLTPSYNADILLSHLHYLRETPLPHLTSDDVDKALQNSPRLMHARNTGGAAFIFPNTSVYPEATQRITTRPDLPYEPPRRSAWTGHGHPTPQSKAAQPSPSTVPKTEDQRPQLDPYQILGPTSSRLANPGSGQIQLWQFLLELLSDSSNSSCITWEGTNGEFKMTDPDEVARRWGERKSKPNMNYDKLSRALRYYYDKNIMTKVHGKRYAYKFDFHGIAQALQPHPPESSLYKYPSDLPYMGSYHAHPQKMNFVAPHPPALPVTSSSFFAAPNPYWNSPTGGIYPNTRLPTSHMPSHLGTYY
The conditions noted are these: protein: recombinant; tags: N-terminal GST; dsDNA, one strand shown. Summed up:
as §1

For assay [5], the target named is ELF1 (Homo sapiens, UniProt P32519 1-619). The note with it: protein: recombinant; tags: N-terminal GST; dsDNA, one strand shown. Summed up: as §1
For assay [6], the target named is T5, EHF (Homo sapiens, UniProt Q9NZC4 1-300).
T5 sequence: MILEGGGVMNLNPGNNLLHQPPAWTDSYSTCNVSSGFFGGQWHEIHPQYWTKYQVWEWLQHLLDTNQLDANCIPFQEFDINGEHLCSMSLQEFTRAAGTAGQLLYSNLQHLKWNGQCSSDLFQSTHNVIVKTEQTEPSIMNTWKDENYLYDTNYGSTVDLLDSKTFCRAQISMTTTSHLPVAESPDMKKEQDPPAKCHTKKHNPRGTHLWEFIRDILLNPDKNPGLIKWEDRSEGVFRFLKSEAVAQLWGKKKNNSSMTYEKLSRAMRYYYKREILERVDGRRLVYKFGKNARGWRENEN
The conditions noted are these: protein: recombinant; tags: N-terminal GST; dsDNA, one strand shown. Summed up:
as §1

In assay [7] the target is SPI1 (Homo sapiens, UniProt P17947 1-270). The note with it: protein: recombinant; tags: N-terminal GST; dsDNA, one strand shown. The essentials:
as §1

Assay [8] concerns the target SPIB (Homo sapiens, UniProt Q01892 1-262). The conditions noted are these: protein: recombinant; tags: N-terminal GST; dsDNA, one strand shown. Summed up:
as §1

In assay [9] the target is T6, ELK3 (Homo sapiens, UniProt P41970 1-407).
T6 sequence: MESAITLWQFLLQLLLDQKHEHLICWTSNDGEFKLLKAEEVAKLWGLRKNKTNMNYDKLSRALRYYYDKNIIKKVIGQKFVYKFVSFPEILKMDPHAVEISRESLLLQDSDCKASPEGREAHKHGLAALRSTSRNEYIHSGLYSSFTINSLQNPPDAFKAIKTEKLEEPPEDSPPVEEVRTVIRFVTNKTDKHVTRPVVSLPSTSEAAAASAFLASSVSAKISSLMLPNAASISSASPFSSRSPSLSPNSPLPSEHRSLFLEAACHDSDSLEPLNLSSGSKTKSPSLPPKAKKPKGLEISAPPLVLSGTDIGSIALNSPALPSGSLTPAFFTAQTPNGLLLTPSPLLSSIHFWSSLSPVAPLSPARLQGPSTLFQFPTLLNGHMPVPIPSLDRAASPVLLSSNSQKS
The note with it: protein: recombinant; tags: N-terminal GST; dsDNA, one strand shown. Summed up:
as §1

The target in assay [10] is T7, FEV (Homo sapiens, UniProt Q99581 1-238).
T7 sequence: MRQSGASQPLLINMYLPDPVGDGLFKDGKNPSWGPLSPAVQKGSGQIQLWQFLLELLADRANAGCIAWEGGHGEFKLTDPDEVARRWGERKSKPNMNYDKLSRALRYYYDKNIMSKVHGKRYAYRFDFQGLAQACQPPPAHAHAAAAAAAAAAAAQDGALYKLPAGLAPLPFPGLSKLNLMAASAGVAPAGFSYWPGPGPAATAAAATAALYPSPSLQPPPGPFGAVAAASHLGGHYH
The note with it: protein: recombinant; tags: N-terminal GST; dsDNA, one strand shown. Summed up:
as §1

In assay [11] the target is ETV5 (Homo sapiens, UniProt P41161 1-510). The conditions noted are these: protein: recombinant; tags: N-terminal GST; dsDNA, one strand shown. The essentials: as §1
In assay [12] the target is HSF1 (Homo sapiens, UniProt Q00613 1-529). The note with it: protein: recombinant; tags: N-terminal GST; chain copies: 3; dsDNA, one strand shown. Summed up:
as §1

Assay [13] has as its target ELF4 (Homo sapiens, UniProt Q99607 1-663). The note with it: protein: recombinant; tags: N-terminal GST; dsDNA, one strand shown. Summed up:
as §1

For assay [14], the target named is T8, ELK4 (Homo sapiens, UniProt P28324-2 1-405).
T8 sequence: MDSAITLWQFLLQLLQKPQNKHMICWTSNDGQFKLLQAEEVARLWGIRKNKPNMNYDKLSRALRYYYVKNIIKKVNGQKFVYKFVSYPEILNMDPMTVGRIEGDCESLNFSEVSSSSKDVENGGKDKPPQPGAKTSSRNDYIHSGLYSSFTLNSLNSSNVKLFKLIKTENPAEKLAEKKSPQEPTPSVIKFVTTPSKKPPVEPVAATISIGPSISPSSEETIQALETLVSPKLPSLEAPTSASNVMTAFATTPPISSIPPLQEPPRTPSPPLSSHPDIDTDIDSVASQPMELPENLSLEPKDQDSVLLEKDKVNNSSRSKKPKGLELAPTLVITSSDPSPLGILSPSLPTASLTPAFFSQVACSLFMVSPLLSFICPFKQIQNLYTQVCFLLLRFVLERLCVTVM
The note with it: protein: recombinant; tags: N-terminal GST; dsDNA, one strand shown. The essentials:
as §1

Assay [15] has as its target T9, ETV2 (Homo sapiens, UniProt O00321 1-342).
T9 sequence: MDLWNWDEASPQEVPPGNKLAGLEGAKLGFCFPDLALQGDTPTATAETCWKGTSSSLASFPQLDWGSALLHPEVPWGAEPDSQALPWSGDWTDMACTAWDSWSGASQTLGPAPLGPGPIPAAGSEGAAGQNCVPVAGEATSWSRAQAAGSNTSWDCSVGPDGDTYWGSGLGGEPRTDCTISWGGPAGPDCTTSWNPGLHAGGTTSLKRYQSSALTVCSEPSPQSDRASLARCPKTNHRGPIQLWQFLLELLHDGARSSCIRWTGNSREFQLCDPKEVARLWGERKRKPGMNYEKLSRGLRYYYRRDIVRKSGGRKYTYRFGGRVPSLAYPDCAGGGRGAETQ
The conditions noted are these: protein: recombinant; tags: N-terminal GST; dsDNA, one strand shown. The essentials: as §1

The target in assay [16] is T10, ELF3 (Homo sapiens, UniProt P78545 1-371).
T10 sequence: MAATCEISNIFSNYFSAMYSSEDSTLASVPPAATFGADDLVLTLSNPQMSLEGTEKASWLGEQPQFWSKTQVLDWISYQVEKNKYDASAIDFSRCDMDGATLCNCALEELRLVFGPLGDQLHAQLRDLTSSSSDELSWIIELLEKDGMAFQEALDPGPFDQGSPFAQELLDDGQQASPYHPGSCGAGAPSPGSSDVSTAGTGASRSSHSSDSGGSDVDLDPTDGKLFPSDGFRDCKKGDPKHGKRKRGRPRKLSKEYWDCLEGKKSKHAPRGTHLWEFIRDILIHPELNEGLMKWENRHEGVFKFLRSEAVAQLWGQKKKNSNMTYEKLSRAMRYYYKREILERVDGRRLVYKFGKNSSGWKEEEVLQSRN
The note with it: protein: recombinant; tags: N-terminal GST; dsDNA, one strand shown. Summed up: as §1

Assay [17] concerns the target CRX (Homo sapiens, UniProt O43186 1-299). The note with it: protein: recombinant; tags: N-terminal GST; dsDNA, one strand shown. Summed up:
as §1

Assay [18] deals with ETV1 (Homo sapiens, UniProt P50549 1-477). The conditions noted are these: protein: recombinant; tags: N-terminal GST; dsDNA, one strand shown. Summed up:
as §1

This note sets out measurements from article PMC7862700, “An all-to-all approach to the identification of sequence-specific readers for epigenetic DNA modifications on cytosine”.

Chain of ELF4 (Q99607 whole entry): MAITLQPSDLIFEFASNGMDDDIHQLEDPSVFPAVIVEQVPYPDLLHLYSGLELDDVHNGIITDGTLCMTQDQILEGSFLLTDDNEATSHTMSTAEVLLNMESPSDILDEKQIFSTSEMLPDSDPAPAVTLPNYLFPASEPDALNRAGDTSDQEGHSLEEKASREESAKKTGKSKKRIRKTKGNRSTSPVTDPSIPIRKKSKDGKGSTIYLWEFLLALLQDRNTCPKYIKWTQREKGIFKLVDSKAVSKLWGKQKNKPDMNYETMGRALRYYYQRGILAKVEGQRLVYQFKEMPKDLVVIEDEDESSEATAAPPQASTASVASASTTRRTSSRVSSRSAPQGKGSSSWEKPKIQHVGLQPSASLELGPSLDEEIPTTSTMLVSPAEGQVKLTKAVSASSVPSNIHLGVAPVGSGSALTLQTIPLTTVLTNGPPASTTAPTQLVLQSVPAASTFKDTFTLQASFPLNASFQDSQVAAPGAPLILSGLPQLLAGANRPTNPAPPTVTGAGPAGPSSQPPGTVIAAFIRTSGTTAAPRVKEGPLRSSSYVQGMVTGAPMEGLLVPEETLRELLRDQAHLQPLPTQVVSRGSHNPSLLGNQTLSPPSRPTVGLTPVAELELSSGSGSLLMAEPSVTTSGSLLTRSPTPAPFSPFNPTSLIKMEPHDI
Chain of ETV5 (P41161 whole entry): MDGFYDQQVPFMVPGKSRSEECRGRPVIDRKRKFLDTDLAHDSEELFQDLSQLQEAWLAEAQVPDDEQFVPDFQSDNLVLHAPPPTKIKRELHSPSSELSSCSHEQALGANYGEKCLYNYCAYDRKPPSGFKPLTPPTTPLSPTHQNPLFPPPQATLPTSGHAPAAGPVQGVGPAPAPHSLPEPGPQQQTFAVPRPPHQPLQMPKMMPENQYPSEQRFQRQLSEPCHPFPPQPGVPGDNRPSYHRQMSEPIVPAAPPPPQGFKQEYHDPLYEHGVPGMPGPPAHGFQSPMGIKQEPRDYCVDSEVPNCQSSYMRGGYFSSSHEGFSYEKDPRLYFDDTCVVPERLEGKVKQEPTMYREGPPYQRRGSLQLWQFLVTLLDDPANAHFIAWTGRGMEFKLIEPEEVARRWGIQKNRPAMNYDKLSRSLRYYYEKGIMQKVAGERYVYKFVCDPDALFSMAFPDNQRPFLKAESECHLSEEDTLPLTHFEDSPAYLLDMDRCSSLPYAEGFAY
Chain of ELF1 (P32519 whole entry): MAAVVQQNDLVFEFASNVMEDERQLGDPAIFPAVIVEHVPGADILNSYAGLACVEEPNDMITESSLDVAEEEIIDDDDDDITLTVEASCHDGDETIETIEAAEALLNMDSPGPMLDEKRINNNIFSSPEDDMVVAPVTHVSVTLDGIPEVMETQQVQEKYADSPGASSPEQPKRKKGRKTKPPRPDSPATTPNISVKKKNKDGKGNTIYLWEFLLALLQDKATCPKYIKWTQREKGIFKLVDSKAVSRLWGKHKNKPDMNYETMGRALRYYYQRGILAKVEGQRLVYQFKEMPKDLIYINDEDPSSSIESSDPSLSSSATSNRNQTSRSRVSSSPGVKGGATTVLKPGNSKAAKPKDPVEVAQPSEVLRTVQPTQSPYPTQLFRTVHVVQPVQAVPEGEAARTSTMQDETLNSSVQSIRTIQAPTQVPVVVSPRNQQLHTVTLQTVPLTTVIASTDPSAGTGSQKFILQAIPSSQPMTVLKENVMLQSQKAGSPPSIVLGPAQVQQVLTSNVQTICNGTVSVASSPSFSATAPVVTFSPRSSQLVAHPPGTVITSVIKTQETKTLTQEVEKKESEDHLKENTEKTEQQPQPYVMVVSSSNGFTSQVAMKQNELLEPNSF
Chain of ETV1 (P50549 whole entry): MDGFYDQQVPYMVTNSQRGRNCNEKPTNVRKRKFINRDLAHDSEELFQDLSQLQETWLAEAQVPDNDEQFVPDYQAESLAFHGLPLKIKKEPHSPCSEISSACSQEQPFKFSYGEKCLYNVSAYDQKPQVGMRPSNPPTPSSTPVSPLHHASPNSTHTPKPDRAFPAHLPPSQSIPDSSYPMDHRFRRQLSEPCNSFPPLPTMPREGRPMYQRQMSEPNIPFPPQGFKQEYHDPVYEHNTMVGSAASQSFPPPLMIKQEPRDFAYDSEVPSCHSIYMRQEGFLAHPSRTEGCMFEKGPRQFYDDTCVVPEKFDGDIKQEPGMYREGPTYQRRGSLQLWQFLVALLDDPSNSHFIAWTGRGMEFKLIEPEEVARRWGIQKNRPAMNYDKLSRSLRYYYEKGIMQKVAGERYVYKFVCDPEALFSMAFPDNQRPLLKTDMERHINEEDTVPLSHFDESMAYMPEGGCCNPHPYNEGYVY
Chain of HSF1 (Q00613 whole entry): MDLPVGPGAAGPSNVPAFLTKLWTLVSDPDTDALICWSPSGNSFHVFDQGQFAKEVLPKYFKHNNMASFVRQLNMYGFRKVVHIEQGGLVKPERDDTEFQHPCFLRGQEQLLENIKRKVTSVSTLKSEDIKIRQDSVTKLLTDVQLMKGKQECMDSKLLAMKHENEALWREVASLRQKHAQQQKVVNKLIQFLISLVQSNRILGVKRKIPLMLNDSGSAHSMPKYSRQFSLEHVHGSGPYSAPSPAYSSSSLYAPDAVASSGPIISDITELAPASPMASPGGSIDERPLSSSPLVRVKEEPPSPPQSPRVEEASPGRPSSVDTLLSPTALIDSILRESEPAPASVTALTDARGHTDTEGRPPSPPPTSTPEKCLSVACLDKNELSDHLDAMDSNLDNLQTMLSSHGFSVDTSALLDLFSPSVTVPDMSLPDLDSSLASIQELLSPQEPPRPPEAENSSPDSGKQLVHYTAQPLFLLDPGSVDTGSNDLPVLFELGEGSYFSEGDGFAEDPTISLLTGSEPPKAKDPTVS
Chain of SPIB (Q01892 whole entry): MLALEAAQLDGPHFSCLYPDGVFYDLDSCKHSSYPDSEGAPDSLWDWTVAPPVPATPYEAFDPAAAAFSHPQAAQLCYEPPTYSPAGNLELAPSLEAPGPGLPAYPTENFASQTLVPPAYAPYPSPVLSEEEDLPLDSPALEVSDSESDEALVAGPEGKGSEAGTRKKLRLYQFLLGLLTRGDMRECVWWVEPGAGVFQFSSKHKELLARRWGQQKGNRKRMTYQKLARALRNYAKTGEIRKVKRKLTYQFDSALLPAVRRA
Chain of CRX (O43186 whole entry): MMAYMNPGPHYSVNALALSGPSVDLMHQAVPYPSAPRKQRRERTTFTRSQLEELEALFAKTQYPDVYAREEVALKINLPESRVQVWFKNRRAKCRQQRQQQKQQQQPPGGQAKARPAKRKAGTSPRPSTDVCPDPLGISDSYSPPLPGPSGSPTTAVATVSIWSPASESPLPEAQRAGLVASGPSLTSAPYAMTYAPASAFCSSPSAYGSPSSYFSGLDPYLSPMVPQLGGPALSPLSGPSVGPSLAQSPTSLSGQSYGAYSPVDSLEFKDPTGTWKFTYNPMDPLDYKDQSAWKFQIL

In the case of TACATT, the binding signal is 1.32 fold enrichment (6-mer frequency, TF over GST control) in assay [1]; 1.17 fold enrichment (6-mer frequency, TF over GST control) in assay [2]; 1.23 fold enrichment (6-mer frequency, TF over GST control) in assay [3]; 1.21 fold enrichment (6-mer frequency, TF over GST control) in assay [4]; 1.26 fold enrichment (6-mer frequency, TF over GST control) in [5]; 1.19 fold enrichment (6-mer frequency, TF over GST control) in assay [6]. The binding signal in [7] was 1.14 fold enrichment (6-mer frequency, TF over GST control); in assay [8], 1.29 fold enrichment (6-mer frequency, TF over GST control); in assay [9], 1.23 fold enrichment (6-mer frequency, TF over GST control); in assay [10] it was 1.19 fold enrichment (6-mer frequency, TF over GST control); in [11], 1.21 fold enrichment (6-mer frequency, TF over GST control); in assay [12], 1.25 fold enrichment (6-mer frequency, TF over GST control). Also, the binding signal was 1.24 fold enrichment (6-mer frequency, TF over GST control) in [13]; 1.09 fold enrichment (6-mer frequency, TF over GST control) in [14]; 1.17 fold enrichment (6-mer frequency, TF over GST control) in assay [15]; 1.11 fold enrichment (6-mer frequency, TF over GST control) in assay [16]; 1.25 fold enrichment (6-mer frequency, TF over GST control) in assay [17]; 1.16 fold enrichment (6-mer frequency, TF over GST control) in assay [18].
